Test results reported in PubChem BioAssay (NCI).
Values joined by “and” are separate entries in the source; they are usually repeats but may differ in a detail not shown here. Identical values can stand only once. About 79,000 compounds went through this panel and 15% of them were active in at least one assay; those are over-represented in the sample as a whole. Active and inactive are the calls of the source. Rule as the data show it: active = growth inhibition above about 70%; inactive = the rest. Where a SMILES comes first, the peptide text is derived from it. [ ]: non-standard residue; d: D form. The star is where a group is joined. ξ: configuration not given here. ξF = NC(Cc1ccccc1)C(=O)O; Cbz = O=C(OCc1ccccc1)*; Aib = CC(C)(N)C(=O)O

Legend:
[1] = NCI Yeast Anticancer Drug Screen. Data for the rad50 strain (AID 155);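 also: 0% = growth of vehicle-only cultures of the same strain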; settings: S. cerevisiae rad50 strain growth inhibition, active compounds read high; at 50.0 µM unless noted
Procedure, shortened: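 DNA repair mutant yeast, compound exposure, growth read-out; inhibition is taken relative to vehicle.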

[2] = NCI Yeast Anticancer Drug Screen. Data for the mec2-1 strain (AID 157); settings: S. cerevisiae mec2-1 strain, active compounds read high; at 50.0 µM unless noted
Procedure, shortened: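 Test agents were screened against the mec2-1 yeast strain, with defined DNA repair or cell cycle alteration. Growth was scored as inhibition against vehicle-only controls.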

[3] = NCI Yeast Anticancer Drug Screen. Data for the sgs1 mgt1 strain (AID 161);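 also: 0% = growth of cultures given vehicle only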; settings: S. cerevisiae sgs1 mgt1 strain, active compounds read high; at 50.0 µM unless noted
Procedure, shortened: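 Inhibition of yeast growth, normalised to vehicle-treated controls, is reported for a strain bearing genetic alterations in DNA damage repair.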

[4] = NCI Yeast Anticancer Drug Screen. Data for the cln2 rad14 strain (AID 165);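 also: 0% = growth equal to vehicle treated cultures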; settings: S. cerevisiae cln2 rad14 strain, active compounds read high; at 50.0 µM unless noted
Procedure, shortened: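 Growth of compound-exposed yeast (cln2 rad14 genotype) measured and expressed as inhibition relative to vehicle.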

[5] = NCI Yeast Anticancer Drug Screen. Data for the bub3 strain (AID 167); settings: S. cerevisiae bub3 mutant strain, active compounds read high; at 50.0 µM unless noted
Procedure, shortened: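 In this screen, a yeast mutant lacking normal mitotic checkpoint function is challenged with compound. Relative growth versus vehicle gives the inhibition value.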

[6] = NCI Yeast Anticancer Drug Screen. Data for the mlh1 rad18 strain (AID 175); settings: S. cerevisiae mlh1 rad18 strain growth inhibition, active compounds read high; at 50.0 µM unless noted
Procedure, shortened: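 In this whole-cell yeast screen, a strain with altered DNA damage repair is challenged with compound, and its growth is measured against matched vehicle-treated controls.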

Measured: growth inhibition

CC1=CCCC2C(C=O)(C1)CC(C)C2(CO)CC/C(=C/CO)CO (stereo unspecified)
inactive: [1] 3.8% | [2] 4.05% | [3] -5.5% | [4] 32.8% | [5] -3.4% | [6] -5.7%

C=C1C(=O)OCC1C(=O)OCC (stereo unspecified)
inactive: [1] 9.35% | [2] 7.7% | [3] -0.35% | [4] 3.35% | [5] -24.8% | [6] 14.2%

NC(=O)C(c1ccccc1)C1(O)CCCCC1 (stereo unspecified)
inactive: [1] 7.7% | [2] 5.7% | [3] 9.7% | [4] 6.95% | [5] 3.2% | [6] 11.4%

C[N+]1(CC(=O)c2ccc(Cl)cc2)CCOCC1
inactive: [1] 20.8% | [2] 7.45% | [3] 10.6% | [4] -20.9% | [5] 6.6% | [6] 28.1%

CC1(C)N=C(N)N=C(N)N1CCCOc1ccc(N)cc1
inactive: [1] 33.2% | [2] -4.65% | [3] 11.8% | [4] 5.2% | [5] -3.55% | [6] 1.1%

CCOC(=O)NC(=O)c1cn(CCSCCOC(=O)NCCCCCCNC(=O)OCCSCCn2cc(C(=O)NC(=O)OCC)c(=O)n(C)c2=O)c(=O)n(C)c1=O
inactive: [1] -26% | [2] -10.6% | [3] -29.7% | [4] 7.9% | [5] -0.35% | [6] -18.4%

Nc1cc2c(cc1[N+](=O)[O-])-c1ccc(Cl)cc1C2=O
inactive: [1] 58.5% | [2] -2.45% | [3] 1.45% | [4] 7.5% | [5] -1.95% | [6] 41.2%

CC1CC(=O)C(CC(=O)O)C1C(C(=O)C(=O)Nc1c(C#N)cccc1[N+](=O)[O-])[N+](=O)[O-] (stereo unspecified)
inactive: [1] -37.7% | [2] -16.6% | [3] -43% | [4] 15.8% | [5] -43.8% | [6] -36.8%

CCOC(=O)C1(Cc2ccccc2)Cc2cc3c(cc2C1)CCC3
inactive: [1] -23.1% | [2] -50.5% | [3] -23.7% | [4] -3.5% | [5] 2.6% | [6] -2.5%

CCOC(=O)COc1cc2c(cc1C(CC)c1ccc(OC)cc1)OCO2 (stereo unspecified)
inactive: [1] -14.9% | [2] -17.6% | [3] -12.1% | [4] -20.1% | [5] 16.4% | [6] -9.5%

CC(COc1ccc(C(C)(C)C)cc1)OC=O (stereo unspecified)
inactive: [1] 14.2% | [2] 3.2% | [3] 19.4% | [4] -12.9% | [5] 16.1% | [6] -6.4%

Cc1ccc2nc(-c3ccc(NC(=O)c4ccc(N)cc4)c(S(=O)(=O)O)c3)sc2c1
inactive: [1] 1.9% | [2] 4.7% | [3] -25.9% | [4] -22% | [5] -16.4% | [6] -8.85%

CCOC(=O)C(SC(S(=O)(=O)c1ccccc1)S(=O)(=O)c1ccccc1)C(=O)OCC
inactive: [1] 33.3% | [2] -1.75% | [3] 21.2% | [4] 21.6% | [5] -2.05% | [6] 25.6%

O=c1cc(Cl)c(=O)n(-c2ccccc2)[nH]1
inactive: [1] 3.5% | [2] -4.75% | [3] -3.25% | [4] -14.6% | [5] 0.9% | [6] 2.7%

COC(=O)C(C)(C)NC(=O)C(Cc1ccccc1)NC(=O)C(C)(C)NC(=O)OCc1ccccc1 (stereo unspecified) (Cbz-[Aib]-[ξF]-[Aib]-OMe)
inactive: [1] 18.9% | [2] 4.8% | [3] -6.2% | [4] 23.1% | [5] 12.4% | [6] -1.2%

CCN(CC)c1ccc(N=Nc2ccc(-c3nc4cccnc4o3)cc2)cc1
inactive: [1] -21.4% | [2] -19.2% | [3] -22.9% | [4] -1.7% | [5] 2.15% | [6] -39.3%

C(=Nc1ccc(N=Cc2ccco2)cc1)c1ccco1
inactive: [1] 10.8% | [2] 2.3% | [3] 0.5% | [4] -8.1% | [5] -8.5% | [6] 7.35%

CCN(CC)C(=O)N(O)C1CCCCC1
inactive: [1] -35.4% | [2] 2.2% | [3] -14.9% | [4] 8.05% | [5] 4.75% | [6] -7.2%

O=C1NC(=O)c2c(O)cccc21
inactive: [1] 38.5% | [2] 23.6% | [3] 21.1% | [4] 18.2% | [5] 13.4% | [6] 27.9%

COc1ccccc1N=C(N)N/N=C/c1c[nH]c2ccccc12
inactive: [1] 0.25% | [2] -8.85% | [3] -9.6% | [4] 17% | [5] 1.45% | [6] 15.2%

CCCN(CCC)CC(O)CNc1cc(OC)cc2cccnc12 (stereo unspecified)
inactive: [1] 9.75% | [2] -16.2% | [3] 6.7% | [4] -35.7% | [5] 19.9% | [6] 5.7%

COc1ccc(/C=C2\N=C3N(Cc4ccccc4)C=C(N)N3C2=O)cc1
inactive: [1] 2.65% | [2] -6.1% | [3] 15.8% | [4] -6.55% | [5] 17.8% | [6] 9.75%

C[N+](C)(C)CC(O)C[N+](C)(C)C
inactive: [1] 12.1% | [2] 6.15% | [3] 3.6% | [4] -42.1% | [5] -3.5% | [6] 22.7%

Cc1ccc(C2OC3=C(Nc4ccc([N+](=O)[O-])cc4N3)C2=O)cc1 (stereo unspecified)
inactive: [1] 10.1% | [2] 7.75% | [3] 8.65% | [4] 12.8% | [5] -4.35% | [6] 3.25%

COc1cc(/C=C/C(=O)c2sc(Nc3ccccc3)nc2C)ccc1O
inactive: [1] 27.8% | [2] 2.8% | [3] 13.2% | [4] 0.85% | [5] 19% | [6] 28%

OCC1OC(OC2C(CO)OC(O)C(O)C2O)C(O)C(O)C1O (stereo unspecified)
inactive: [1] 19.1% | [2] 14.9% | [3] 13.9% | [4] 13.3% | [5] 20.1% | [6] 13.7%

C[N+]1(Cc2csc(-c3ccc(Cl)cc3)n2)CCCC1
inactive: [1] -12.5% | [2] -23.1% | [3] 4.55% | [4] 9.75% | [5] -5.7% | [6] -11.7%

C=CCOC(=O)CC(=C)C(=O)O
inactive: [1] 18.9% | [2] 31% | [3] 15.8% | [4] -24.8% | [5] 6.2% | [6] 7.55%

O=[N+]([O-])c1cccc(Nc2nc(Cl)nc(Cl)n2)c1
inactive: [1] -0.65% | [2] 21% | [3] 5.25% | [4] -8.25% | [5] -18.8% | [6] -14.5%

ClB1NB(Cl)NB(Cl)N1
inactive: [1] -9.45% | [2] -33.8% | [3] -9.95% | [4] -7% | [5] -11.9% | [6] 3.55%

O=C(Cc1ccccc1)NCCCN(CCCCN(CCCNC(=O)Cc1ccccc1)C(=O)OCc1ccccc1)C(=O)OCc1ccccc1
inactive: [1] -11.9% | [2] -11.6% | [3] -2.7% | [4] -7.4% | [5] -0.85% | [6] -27.6%

Nc1nc2c(c(=O)[nH]1)N(C=O)C(CCNc1ccc(C(=O)NC(CCC(=O)O)C(=O)O)cc1)CN2 (stereo unspecified)
inactive: [1] 5.35% | [2] -12.2% | [3] 2.55% | [4] -12.6% | [5] 9% | [6] 3.25%

Cc1cccc2ccc(-c3cc4ccccc4s3)nc12
inactive: [1] -5.95% | [2] -15.1% | [3] -3.1% | [4] -87.6% | [5] -10.2% | [6] -21.1%

COc1ccc(/C=N/N2CN(C(C)C(=O)O)B(NCCC(C)C)N=C2N)cc1OC (stereo unspecified)
inactive: [1] -0.5% | [2] -10.3% | [3] 20.9% | [4] 6.3% | [5] 29.2% | [6] -4.1%

CC(=O)CC(=O)N1CCc2ccccc21
inactive: [1] 3.8% | [2] -14.9% | [3] 3.8% | [4] 2.55% | [5] -19.6% | [6] 1.1%

Cc1ncc(CO)c(CO)c1O
inactive: [1] 3.05% and -8.25% | [2] -2.95% and -14% | [3] -4.2% | [4] 2.4% | [5] 7% | [6] 45.8% and -5.65%
